Shown is part of a subset that was picked to be rich in hits.
KDM5B inhibitor: Primary screen for KDM5B Histone Demethylases FDH-coupled qHTS | Lysine-specific demethylase 5B (Homo sapiens), Q9UGL1 | KDM5B demethylase, FDH-coupled NADH fluorescence (FDH is formaldehyde dehydrogenase) | Potency, µM (series often up to 57.7 µM), usual class: inhibitors | hit rate 2.6% among 220,000 | AID 1347165, 2019; active = well fitted inhibition curve with a large enough effect; also: 0% is about no effect; nearly all actives have a fitted effect of over 70% in size
Target sequence (Q9UGL1 whole entry, looked up): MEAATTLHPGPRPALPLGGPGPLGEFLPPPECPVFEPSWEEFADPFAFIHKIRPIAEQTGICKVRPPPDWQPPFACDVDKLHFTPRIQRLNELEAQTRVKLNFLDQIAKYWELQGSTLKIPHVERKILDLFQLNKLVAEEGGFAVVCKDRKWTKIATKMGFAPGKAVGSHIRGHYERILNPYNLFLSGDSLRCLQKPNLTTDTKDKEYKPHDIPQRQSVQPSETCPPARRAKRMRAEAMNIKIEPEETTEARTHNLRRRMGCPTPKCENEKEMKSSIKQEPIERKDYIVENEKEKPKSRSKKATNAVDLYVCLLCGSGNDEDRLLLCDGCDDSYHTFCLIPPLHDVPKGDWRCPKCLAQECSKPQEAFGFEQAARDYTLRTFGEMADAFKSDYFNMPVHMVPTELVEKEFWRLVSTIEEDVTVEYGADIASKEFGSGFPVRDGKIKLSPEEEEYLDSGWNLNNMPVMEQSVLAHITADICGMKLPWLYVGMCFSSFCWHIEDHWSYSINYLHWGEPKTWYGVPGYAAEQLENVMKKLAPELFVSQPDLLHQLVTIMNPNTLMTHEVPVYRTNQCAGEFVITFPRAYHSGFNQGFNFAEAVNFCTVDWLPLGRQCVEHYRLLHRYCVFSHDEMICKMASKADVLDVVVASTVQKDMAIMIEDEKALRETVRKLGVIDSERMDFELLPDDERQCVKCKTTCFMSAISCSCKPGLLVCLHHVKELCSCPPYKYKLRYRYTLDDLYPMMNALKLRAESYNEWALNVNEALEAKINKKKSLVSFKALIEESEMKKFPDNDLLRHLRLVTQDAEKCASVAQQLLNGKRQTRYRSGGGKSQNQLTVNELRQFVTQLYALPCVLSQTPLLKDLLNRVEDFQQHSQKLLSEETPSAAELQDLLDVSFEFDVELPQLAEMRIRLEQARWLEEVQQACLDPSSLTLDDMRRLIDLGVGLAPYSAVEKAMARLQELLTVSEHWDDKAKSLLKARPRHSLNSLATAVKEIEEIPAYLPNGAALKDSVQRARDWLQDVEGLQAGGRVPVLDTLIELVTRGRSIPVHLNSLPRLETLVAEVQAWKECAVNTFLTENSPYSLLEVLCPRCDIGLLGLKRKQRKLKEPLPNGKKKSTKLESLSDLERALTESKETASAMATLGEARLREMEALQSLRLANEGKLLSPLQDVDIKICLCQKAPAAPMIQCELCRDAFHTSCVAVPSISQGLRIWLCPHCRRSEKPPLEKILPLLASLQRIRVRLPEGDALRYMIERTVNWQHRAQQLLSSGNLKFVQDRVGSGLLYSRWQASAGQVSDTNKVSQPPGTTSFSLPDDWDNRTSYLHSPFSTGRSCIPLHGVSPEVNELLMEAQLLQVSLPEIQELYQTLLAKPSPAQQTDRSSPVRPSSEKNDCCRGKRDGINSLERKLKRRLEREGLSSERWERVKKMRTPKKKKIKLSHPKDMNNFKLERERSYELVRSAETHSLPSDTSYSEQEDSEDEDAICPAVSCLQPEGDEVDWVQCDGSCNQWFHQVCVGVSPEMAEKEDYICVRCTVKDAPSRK
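KDM5BΔAP (200 nM final) in 50 mM HEPES pH 7.5, 0.01% Tween-20 was preincubated 10 min at RT with compound over a concentration range. Substrate mix (H3K4me3 12.5 µM, α-KG 25 µM, Fe²⁺, ascorbate, NAD⁺, FDH) was added, and NADH fluorescence change over 30 min gave dose-response curves.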
Numbers without * were called inactive; i = inactive. Potency is read from the fitted curve at half-maximal effect.

SMILES	KDM5B inhibitor
O=C(c1ccccc1)N1C[C@@H]2C[C@H](C1)c1c(/C=C/c3ccc(Cl)cc3)ccc(=O)n1C2	35µM*
O=C(O)C1=NOC2CN(Cc3cccnc3)CC12 (centres undefined)	40µM*
COc1cc2c(cc1OCc1ccncc1)NC(=O)C21CCN(Cc2ccccc2)CC1	i
CC(=O)N1CCC2(CC1)C(=O)NN=C2c1cccnc1	i
COc1ccc(C2=NCC(=O)N(CC(=O)Nc3ccc(F)cc3F)c3sc4c(c32)CCC4)cc1	i
CN1C(=O)CO[C@H]2CN(Cc3ncc[nH]3)C[C@H]21	35µM*
N#Cc1ccc(C(=O)N2C[C@@H]3C[C@H](C2)c2c(-c4ccc(Cl)cc4)ccc(=O)n2C3)cc1	i
Cc1nc(-c2ccccc2Br)cc([C@H]2CN3CC[C@H]2C[C@@H]3CNC(=O)c2ccc(C(C)(C)C)cc2)n1	i
CC(=O)c1cccc(NC(=O)NC[C@H]2C[C@@H]3CCN2C[C@@H]3c2cc(-c3ccc(F)cc3)nc(C)n2)c1	i
O=C1NC2(CCN(Cc3ccccn3)C2)Oc2ccccc21 (centres undefined)	i
O=S1(=O)NC2(CCN(Cc3ccc(Cl)s3)C2)COc2ccncc21 (centres undefined)	i
COCCN1C(=O)CS(=O)(=O)C12CCNCC2	i
Cc1nc(-c2ccc(N(C)C)cc2)cc([C@H]2CN3CC[C@H]2C[C@@H]3COC(=O)NC(C)C)n1	28µM*
COc1ccccc1CC(=O)N1CCN(C2CCN(C)C2=O)CC1 (centres undefined)	i
Cc1ncc2c(n1)C[C@@H]1CC[C@H]2N1C(=O)c1cnccn1	i
COc1cc2c(cc1CCc1ccccc1)N(C(=O)Cc1ccc3c(c1)OCO3)CC21CCN(C(C)=O)CC1	i
O=C1CO[C@H]2CN(Cc3ncc[nH]3)C[C@H]2N1Cc1ccncc1	35µM*
CN1CCN(C(=O)Cc2c[nH]c3ncc(-c4cccc(O)c4)cc23)CC1	i
COc1ccc(C(=O)N2C[C@@H]3C[C@H](C2)c2c(NC(=O)CSC)ccc(=O)n2C3)cc1	i
COc1cc2c(cc1OCc1ccccc1)NC(=O)C21CCN(C(=O)c2cccnc2)CC1	i
COc1cc2c(cc1OCc1ccccc1)N(C(=O)c1cccc(N(C)C)c1)CC21CCN(C)CC1	i
COc1cc2c(cc1Oc1ccccc1)NC(=O)C21CCN(C(=O)c2cccc(O)c2)CC1	i
Cc1nc(-c2cccs2)cc([C@H]2CN3CC[C@H]2C[C@@H]3COC(=O)NC2CCCCC2)n1	i
CN1CCN(C(=O)Cc2c[nH]c3ncc(-c4ccccc4F)cc23)CC1	35µM*
CC(C)CN1Cc2ccccc2-n2ccnc2C12CCN(C(=O)c1cccs1)CC2	i
SMILES	KDM5B inhibitor
CN1c2ncccc2CN(Cc2ccccn2)CC[C@H]1CO	32µM*
O=C(O)CCCC(=O)N1C[C@@H]2C[C@H](C1)c1ccc(-c3ccc(Cl)cc3)c(=O)n1C2	40µM*
CC(=O)c1ccc(NC(=O)NC[C@H]2C[C@@H]3CCN2C[C@@H]3CN2CCSCC2)cc1	i
CCCNC(=O)OC[C@H]1C[C@@H]2CCN1C[C@@H]2c1cc(-c2cccs2)nc(C)n1	i
C=C[C@H]1CN2CC[C@H]1C[C@@H]2CNC(=O)Nc1cccc(C(F)(F)F)c1	i
O=C(c1ccc(F)cc1)N1C[C@@H]2C[C@H](C1)c1c(-c3cc4ccccc4s3)ccc(=O)n1C2	i
NCc1cn(C[C@H]2CC3CCN2C[C@@H]3C(=O)N2CCCC2)nn1 (some centres undefined)	i
O=C(Nc1ccc(=O)n2c1[C@@H]1C[C@@H](CN(C(=O)NC3CCCCC3)C1)C2)c1ccco1	i
CCN1CCCCC12Cc1ccccc1CN(C(=O)Cc1ccc(OC)cc1)C2 (centres undefined)	i
O=C(Nc1ccccc1)N1[C@H]2CC[C@@H]1c1cncnc1C2	i
CN(C)c1ccc(C(=O)NC[C@H]2C[C@@H]3CCN2C[C@@H]3CN2CCc3ccccc3C2)cc1	i
COc1cc2c(cc1Oc1ccccc1)NC(=O)C21CCN(c2cnccn2)CC1	32µM*
N#CC(C#N)=Cc1c[nH]c2ccccc12	i
O=C(c1ccc(F)cc1)N1C[C@@H]2C[C@H](C1)c1ccc(-c3cncnc3)c(=O)n1C2	40µM*
CCNC(=O)NC[C@H]1C[C@@H]2CCN1C[C@@H]2c1cc(-c2ccc(OC)c(OC)c2)nc(C)n1	18µM*
COc1ccc(-c2coc3cc(OCC(=O)N4CCN(C)CC4)ccc3c2=O)cc1	i
CC(=O)Nc1ccc(S(=O)(=O)NC[C@H]2C[C@@H]3CCN2C[C@@H]3c2cc(-c3ccc(N(C)C)cc3)nc(C)n2)cc1	20µM*
Cc1cc(C(=O)N2[C@H]3CC[C@@H]2c2cnc(-c4ccc(F)cc4)nc2C3)n[nH]1	i
O=C(NC[C@H]1C[C@@H]2CCN1C[C@@H]2CN1CCCCC1)c1ccc(C(F)(F)F)cc1	i
O=C(Nc1ccc(=O)n2c1[C@@H]1C[C@@H](CN(C(=O)c3ccc(F)cc3)C1)C2)C1CCCCC1	i
C#C[C@H]1CN2CC[C@H]1C[C@@H]2CNC(=O)Nc1cc(OC)cc(OC)c1	i
CCN1CCCC12Cc1ccccc1CN(C(=O)Cc1ccccc1)C2 (centres undefined)	i
O=C1CO[C@H]2CN(CC3CC3)C[C@H]2N1Cc1ccccn1	i
CC(=O)Nc1ccc(S(=O)(=O)NC[C@H]2C[C@@H]3CCN2C[C@@H]3c2cc(-c3ccc(F)cc3)nn2C)cc1	i
O=c1cccc2n1CC1CC2CN(S(=O)(=O)c2cc(Cl)ccc2Cl)C1 (centres undefined)	i
SMILES	KDM5B inhibitor
O=C(Cc1cccc(Cl)c1)N1[C@H]2CC[C@@H]1c1cnc(-c3ccccc3)nc1C2	i
O=C1NC2(CCCN(Cc3ccccn3)C2)Oc2ccccc21 (centres undefined)	i
O=S(=O)(NC[C@H]1C[C@@H]2CCN1C[C@@H]2CN1CCC(Cc2ccccc2)CC1)c1ccc(Cl)cc1	i
Cc1ccccc1-c1ccc2n(c1=O)C[C@H]1C[C@@H]2CN(C(=O)c2cnccn2)C1	i
COc1cc2c(cc1OCC1CC1)NC(=O)C21CCN(c2nc(C)cnc2C)CC1	i
CN(C)[C@@H]1CN(C(=O)Cc2ccccc2)C[C@H]1CO	i
COc1cc2c(cc1OC1CCCC1)NC(=O)C21CCN(Cc2cccc(O)c2)CC1	i
Cn1nc(-c2ccc(F)cc2)cc1[C@H]1CN2CC[C@H]1C[C@@H]2CNC(=O)c1cccs1	i
CN1CCC(C(=O)N2C3CCC2CN(Cc2cccnc2)C3)CC1	i
COCCC(=O)Nc1ccc2n(c1=O)C[C@H]1C[C@@H]2CN(CCCc2ccccc2)C1	32µM*
Cc1nc(C2CCCC2)cc([C@H]2CN3CC[C@H]2C[C@@H]3CNC(=O)CCCC(=O)O)n1	i
O=C(COC(=O)C(O)(c1ccccc1)c1ccccc1)c1c[nH]c2ccccc12	i
COc1cc2c(cc1Oc1ccccc1)NC(=O)C21CCN(Cc2ccccn2)CC1	i
COc1ccc(OC)c(S(=O)(=O)NC[C@H]2C[C@@H]3CCN2C[C@@H]3c2cc(-c3ccco3)nc(C)n2)c1	i
COc1cccc(CN2CC[C@@H]3CN(S(C)(=O)=O)[C@@H]3C2)n1	i
FC(F)(F)CN1C2CCC1CN(c1ccc(C(F)(F)F)cn1)C2	i
CC(C)(O)c1cn(C[C@H]2C[C@@H]3CCN2C[C@@H]3C(=O)Nc2ccccc2)nn1	i
O=C(CC1CCCC1)N1[C@H]2CC[C@@H]1c1cnc(-c3ccccc3)nc1C2	i

Source: PubChem
